In the supplement of paper PMC6555819 one finds PBM binding z-score data, which are given here for 40 sequences.

The test deals with VDR:RXRa (NR concentration 270 nM, RXRa partner concentration 90 nM). Kind of test: PBM binding z-score (relative to random genomic background probes); higher = stronger binding; sequences stand for … in GC…GCGATTGACAGCGTAGAATGAAGG
As for the experimental part: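 Protein-binding microarray (Agilent 4x180K custom design, double-stranded 60-nt probes: 5' GC cap, 34-nt variable region, 24-nt constant primer region; full probe sequence given). Purified or IVT nuclear receptor:RXRα heterodimers (3:1 NR:RXRα, mostly 270:90 nM) or homodimers were incubated for 1 h in PBS with 2% milk and no ligand, then detected with Alexa488 antibodies. Fluorescence from o1-orientation probes (~5 replicates averaged) was converted to z-scores against 500 random hg19 background probes. Variable regions are seed direct-repeat (DR0–DR5) sites, all their single-nucleotide variants and half-site ablations.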
In the case of GCGACTGGGGGATCAGCAGGTTACCATAACTTAA, the PBM binding z-score was 0.855.
As for TAGACTAGGTCATTGGGCCAGTATAGTACGCATC, the PBM binding z-score was 1.93.
Under GCGACTGGGGCATCAGCAGGTTACTATAACTTAA stands 0.0645; under TCTTGTAGATCAAGCAGGTTATGAAAGCCTGAGT, 0.521.
To TTGAGTAGGTTAGTCGGGGCATTCAGCCAACATA belongs 2.47.
To CCGACTGGGGCCAAGGTTACCATACTCAGTACGA belongs 0.63; to TCTAGTTGGTCACGGACGTCACACACGACGGGTA, 0.743; to CTACCAAGGTGAACATGGTCGTTGATTACTATTC, 1.18.
In the case of TATACAGGGTCAAAGGCCGGAGTACGAATGTCGA, the PBM binding z-score was 4.5.
To ACTATTAATTGAGACGAGGGCAACCGATAGGTTG belongs 0.764.
In turn, TCAGCTAGGTCAACGATGGTCAGCTAATCTGCTA gave a PBM binding z-score of 1.53.
For ATCTCTAGGTAAGACTCAGCTCAGTGAAGAACGC, the PBM binding z-score is -0.134.
Under GTTTGTAGATCAAGGTTAAGAAAGACTAAGCTAA stands 1.03; under CCTACTGGGCCATTCAGACGTCATTGATCATATG, -0.521; under GCTAGTTGGTCAGTAAAAGGTCACTCACCGGTCG, 3.51.
Under CCTCGGAGGACAAAAGGAGGTCAGAGCTGCCAGA stands 1.97; under CAAACTAGGTCGCCGGAAGGTCAAAGTCCGCATG, 4.5.
To ACAAGCAGGCCAAGGGTCACTCAAGATTAGTCCG belongs 2.94; to ACAGACAGGTGATGAAGCTAACTCAGGCTATCAT, -0.278; to CAAACTAGGTCAAGAGGTCAAATTCCGCTTCCCG, 6.17.
Take CCTAGCAGTCCAATCTGGGTCACTCAAGGCTTGA: the PBM binding z-score came to 0.794.
Under GATTCAGGGTCAAGGCCAGAGTACGCGTATTGAT stands 4.89.
To AGAACGAGGGCTATGAGTTGATAGCACGGGTGGC belongs 0.114.
To CAAACTAGCTCACAGAGGTCAAAGTCCGTGCGTA belongs 5.02; to TCATATAGGTAGTACAGGTGAAAGTCGGCATCTA, 0.794.
CGTCCAAGGTCAAAGGTGAGTGAAGAGATGACGG gave a PBM binding z-score of 4.94.
To TCTTGTAGATCAACAGGGGGTTAAGAAAGATCGA belongs 2.13; to ATTCGGAGGACAAAGGTCAGAGCTACGCCAGTGA, 3.4; to GCTTGTAGATCAACGTTAAGAAAGACTAAGCTAA, -0.456.
To GGAACGAGGGCTTTCGAGTTGATAGCATGGCGAT belongs -0.0757; to TGTCAAAGTTCAGAGGTAACGTAAGTATCCACAC, 3.36; to TCATATAGGTAAATGCTAGGTGAATGTCCGATCT, 0.74.
To TATACAGGGTCAAAGGCCAGAGAACGAATGTCGA belongs 4.77; to GGAACCAGGGCAAAGTTGATAGCATCTGTCGACG, 0.607.
In turn, GCTGCTAGGTCAGGTTGTTCAGCTAACGGGTACG yielded a PBM binding z-score of 0.65.
Under CGAACTAGGTCATTGACAGGACAGTCAATAGTAA stands 2.29; under CCTAATGGGCCATTCAGAGGTCATTGATCATATG, 4.1.
Under ATATGTAGGTTATCGGTTCATTCAGTTTGCGCAT stands 3.97.
To AATACAGGGTCATAGTAGGCCAGAGTACGCACAG belongs 4.63; to TAGCCTAGGTCAGATCGGTCCAGTATACGCTATA, 2.18.
